# Key:
# Set-up in all cases: species or system human, MV4-11 + K-562 + COLO205 + SK-N-BE2 + OVCAR-8
# RABL3 = conditions: read-out: apparent Kd; compound concentrations:100 nM and 1000 nM (sheet 'Samples'); n = 1
# TNIK = conditions: read-out: apparent Kd; compound concentrations:100 nM and 1000 nM (sheet 'Samples'); n = 1
# RAB5C = conditions: read-out: apparent Kd; compound concentrations: 100 nM and 1000 nM (sheet 'Samples'), CATDS: 1; n = 1
# STK10 = conditions: read-out: apparent Kd; compound concentrations: 100 nM and 1000 nM (sheet 'Samples'), CATDS: 0.394091035560725; n = 1
compound,measurement,setting,value
Cc1cccc(-c2n[nH]cc2-c2ccc3ncccc3n2)n1 [GW786460X],potency estimated from few doses,RABL3,1260 nM
same,potency estimated from few doses,TNIK,1720 nM
Fc1ccc(-c2c(-c3ccncc3)n(CCN3CCOCC3)c3cccnc23)cc1 [RO1154507-000],potency estimated from few doses,RAB5C,223 nM
COc1cc2ncn(-c3cc(OCC4CCCO4)c(C(N)=O)s3)c2cc1OC (stereo not shown) [GSK204607A],potency estimated from few doses,STK10,614 nM
